This is a sample that favours compounds with a hit; in the whole collection about 2.1% have one here.
FUS suppressor = rescues growth of FUS-expressing yeast; Potency, µM (doses to about 76.6 µM), most hits filed as activators; S. cerevisiae FUS-expressing, growth rescue, OD600, 24 h; actives 0.24% (n = 390,000); AID 1347120; further: nearly all actives have a fitted effect of over 55% in size
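Absorbance at 600 nm, taken 24hr after compound addition, measured rescue of FUS-yeast growth at 30C. Induction used 2% galactose with seeding at OD 0.005. Controls: CP55940 from 92uM final, DMSO only.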
TDP-43 yeast inh = TDP-43 toxicity inhibition in yeast. TDP-43 expressing yeast growth rescue, BacTiter-Glo, 24 h. Potency, µM (doses to about 46.1 µM), usual class: activators. actives 1.8% (n = 410,000). AID 652104; further: nearly all actives have a fitted effect of over 50% in size
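In this qHTS, compounds that restore growth of yeast expressing TDP-43 appear as activators. Cells (OD600=0.02, galactose medium, raffinose-pregrown) are incubated with compound 24 hr at 30 deg C and growth is quantified by BacTiter-Glo.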
Abeta rescue = A-beta toxicity reversal in yeast. Potency, µM (highest dose often 46.1 µM), most hits filed as activators. yeast expressing A-beta42, growth rescue, OD600, 48 h; response scale: 0% DMSO, 100% iron-clioquinol control. actives 0.063% (n = 410,000); further: nearly all actives have a fitted effect of over 55% in size
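Growth rescue measured by 600 nm absorbance after 48 h yeast culture at 30 C with compound. Values normalized between DMSO and an equimolar ferric chloride plus clioquinol control.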
TSG101-PTAP inh = blocks PTAP/TSG101 interaction to inhibit HIV-1 budding; Q99816; Fluorescence polarization, FITC-PTAP peptide / Tsg101 binding; Potency, µM (highest dose often 115 µM), hits mostly inhibitors; 340,000 tested, under 10 active; AID 493005; active means well fitted inhibition curve with a large enough effect in the main read-out, with a control signal flat, not every such curve was filed as active; inconclusive means small, poorly fitted or top-dose-only effect, or effect the other way, or a change in a side signal; inactive means no such curve, though single readings can be large or run the other way
Target sequence (Q99816 whole entry, looked up): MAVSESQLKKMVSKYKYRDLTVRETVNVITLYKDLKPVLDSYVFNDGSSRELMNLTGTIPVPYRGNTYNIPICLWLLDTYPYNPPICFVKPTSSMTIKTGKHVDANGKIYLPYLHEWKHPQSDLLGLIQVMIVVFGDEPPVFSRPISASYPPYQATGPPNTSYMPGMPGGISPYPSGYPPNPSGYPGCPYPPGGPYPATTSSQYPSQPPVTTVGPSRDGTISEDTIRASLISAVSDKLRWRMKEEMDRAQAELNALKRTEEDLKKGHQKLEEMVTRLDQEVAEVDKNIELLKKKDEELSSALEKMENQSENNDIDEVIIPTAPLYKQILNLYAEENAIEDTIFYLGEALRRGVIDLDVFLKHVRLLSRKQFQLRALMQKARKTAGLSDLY
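Compounds were pin-transferred onto Tsg101 binding domain (10 uM final) in HEPES pH 7.5 buffer, then FITC-PTAP peptide was added at 50 nM final. After 20 min at RT, polarization reported peptide displacement across a qHTS concentration series.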
aSyn yeast inh = inhibitors of alpha-synuclein toxicity in yeast; Yeast expressing alpha-synuclein, growth rescue, BacTiter-Glo, 24 h; Potency, µM (top dose mostly 46.1 µM), actives largely listed as activators; actives 0.14% (n = 370,000); AID 652106; further: nearly all actives have a fitted effect of over 65% in size
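Rescue of yeast growth: cells expressing toxic alpha-synuclein, induced in galactose at OD600 0.02, incubated with compound 24 h at 30 C. ATP luminescence quantified growth; inhibitors of toxicity appear as activators.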
Large screens that a line does not name were inactive. Unless noted, the call rests on the fitted dose curve; in most records, active means well fitted curve in the direction sought with a large enough effect; inconclusive means small, poorly fitted or top-dose-only effect, or another doubt; inactive means no such curve, though single readings can be large; an effect the other way counts as inactive or inconclusive.

Cc1ccc(CCNC(=O)C2CCCN(S(=O)(=O)c3c(C)noc3/C=C/N(C)C)C2)cc1 (configuration not stated)	FUS suppressor 20µM
COc1ccc(C(=O)c2cn(Cc3ccccc3F)c3cc4c(cc3c2=O)OCCO4)cc1OC	none (no result: TSG101-PTAP inh, aSyn yeast inh)
Cc1cc(/C=C2\SC(=S)NC2=O)c(C)n1-c1cccc(O)c1	none
Clc1ccccc1-c1nc(-c2cccnc2)no1	TDP-43 yeast inh inconclusive
O=C(NCc1ccccc1C(F)(F)F)C1CC(c2ccccc2[N+](=O)[O-])=NO1 (configuration not stated)	TDP-43 yeast inh 13µM
O=C(/C=N/O)Nc1ccc2sc3ccccc3c2c1	TDP-43 yeast inh 7.94µM
CCn1nc(C)c2c(-c3ccccc3)cc(=O)n(C(C)C(=O)Nc3cc(C)ccc3C)c21 (configuration not stated)	none (no result: TSG101-PTAP inh, aSyn yeast inh)
Cc1ccc(Nc2nc(N/N=C/c3c[nH]c4ccccc34)nc(N3CCOCC3)n2)cc1	FUS suppressor inconclusive, TDP-43 yeast inh inconclusive, Abeta rescue inconclusive
O=C(Nc1cccc(NC(=O)c2ccccc2Cl)c1)c1cccs1	TDP-43 yeast inh 22µM
CC[C@@]1(c2ccccc2)C(=O)N(C(=O)OC)N1C(=O)OC	none
C=CCNc1ncnc2c1ncn2[C@H]1CN(CCc2ccccc2)C[C@@H](CO)O1	none (no result: TSG101-PTAP inh)
COC(=O)c1ccc(N=Nc2ccccc2)cc1	TDP-43 yeast inh 15.8µM
CCN(CC)S(=O)(=O)c1ccc2c(c1)c(=O)c(C(=O)N1CCN(c3cccc(C)c3)C(C)C1)cn2C (configuration not stated)	FUS suppressor inconclusive (no result: TSG101-PTAP inh, aSyn yeast inh)
Cc1c(Cc2ccccc2)sc(NC(=O)c2ccco2)c1C(N)=O	none
O=C(CCSCc1ccccc1Cl)N1CCN(c2ccc(F)cc2)CC1	FUS suppressor inconclusive, TDP-43 yeast inh 15.8µM (no result: TSG101-PTAP inh, aSyn yeast inh)
Cc1c(C(=O)N2CCN(S(=O)(=O)c3ccccc3F)CC2)oc2c(Cl)cccc12	FUS suppressor inconclusive, TDP-43 yeast inh 14µM
COC(=O)c1ccc(COC(=O)CNC(=O)c2ccc(C)s2)cc1	none
CCC(C)C(=O)Nc1nc(C)c(-c2csc(Nc3ccc(Cl)cc3)n2)s1 (configuration not stated)	FUS suppressor inconclusive
Cc1nnc(NC(=O)c2ccc(S(=O)(=O)N3CC(C)CC(C)C3)cc2)o1 (configuration not stated)	Abeta rescue inconclusive, aSyn yeast inh 15.8µM
CCOc1ccccc1CNC(=O)Cn1nc(N2CCN(c3ccccc3)CC2)ccc1=O	none (no result: TSG101-PTAP inh, aSyn yeast inh)
COc1ccc(-c2csc3ncnc(N4CCN(c5cccc(Cl)c5)CC4)c23)cc1	none (no result: FUS suppressor)
O=C(CCSCc1ccccc1F)N1CCN(c2ccc(F)cc2)CC1	TDP-43 yeast inh 11.2µM (no result: TSG101-PTAP inh, aSyn yeast inh)
Nc1ncnc2c1ncn2C1CCCC1	none
CCOC(=O)[C@@H]1[C@H]2COc3ccc(Br)cc3[C@H]2N2C(=O)N(c3ccc(C)cc3)C(=O)[C@]12C	FUS suppressor 22.4µM
Cc1[nH]nc(-c2ccc(O)cc2O)c1-c1ccc(Cl)cc1	TDP-43 yeast inh 20µM
CCOC(=O)c1ccc(NC(=O)C2CCCN(c3cnccn3)C2)cc1 (configuration not stated)	TDP-43 yeast inh 20µM, aSyn yeast inh inconclusive
Cc1ccc(SCCNC(=S)Nc2cc(C)ccc2C)cc1	TDP-43 yeast inh 14.1µM, Abeta rescue inconclusive
CC1(C(=O)Nc2ccc3[nH]ncc3c2)CCN1C(=O)Cc1ccc(-c2ccccc2)cc1 (configuration not stated)	FUS suppressor inconclusive, TDP-43 yeast inh inconclusive (no result: TSG101-PTAP inh)
Cn1cnc([N+](=O)[O-])c1S(=O)(=O)Nc1ccccc1	FUS suppressor inconclusive
Cc1nn(C)c2c1c(-c1ccccc1)cc(=O)n2C(C)C(=O)NCCc1ccc(Cl)cc1 (configuration not stated)	FUS suppressor inconclusive, TDP-43 yeast inh 22µM (no result: TSG101-PTAP inh, aSyn yeast inh)
c1ccc(C(Cc2nc(-c3ccncc3)no2)c2ccccc2)cc1	TDP-43 yeast inh 35.5µM
O=C(c1ccccc1)N1CCC(c2nc3ccccc3o2)CC1	none (no result: TSG101-PTAP inh, aSyn yeast inh)
O=C(NCCN1CCCC(O)C1)c1cc(COc2cccc(C(F)(F)F)c2)on1 (configuration not stated)	none (no result: TSG101-PTAP inh)
O=C(NCc1cccc(Cl)c1)c1ccc(-n2cncn2)c2ccoc12	TDP-43 yeast inh 35.5µM (no result: TSG101-PTAP inh)
CCOC(=O)Cn1c(=O)n(CC2CCCO2)c2nc(-c3cc(OC)ccc3OC)nc(C(N)=O)c21 (configuration not stated)	none (no result: TSG101-PTAP inh)
Clc1ccccc1-c1nc(-c2ccccc2)n[nH]1	TDP-43 yeast inh 13µM
